Holding throughout (assay): MAPPIT interaction score (arbitrary units); higher = stronger binary interaction signal, active = hit call of the paper
One assay deals with Cpr47Eg. To be noted: MAPPIT configuration: N-N; pair source set: Lit-BM-16.
Another assay deals with RpS13. To be noted: pair source set: Lit-BM-16.
For a further assay, the target named is Sas-6. The note with it: pair source set: Lit-BM-16.
The next assay addresses cnn. The note with it: pair source set: Lit-BM-16.
The next assay deals with Cyp1. The note with it: pair source set: Lit-BM-16.
A further assay deals with DIP1. The note with it: MAPPIT configuration: N-N; pair source set: screen_2.
Another assay has as its target kermit. To be noted: MAPPIT configuration: N-N; pair source set: Curagen_high_conf.
In a further assay the target is shv. To be noted: MAPPIT configuration: N-N; pair source set: Curagen_high_conf.
For another assay, the target named is Dlc90F. To be noted: MAPPIT configuration: N-N; pair source set: Finley_Y2H.
Another assay concerns the target Mtap. The note with it: MAPPIT configuration: N-N; pair source set: screen_1.

A number with no mark means an inactive call.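 How the source made its calls: active = MAPPIT score above the 99th percentile of random reference set scores in the same batch; inactive = at or below it.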
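Further: HEK293T cells with Epo stimulation, STAT-responsive firefly luciferase reporter, fold induction versus unstimulated cells divided by the larger fold induction of two negative controls lacking either bait or prey.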

B1: Cnb (protein)
chain: MGNETSLPMDMCSNFDADEIRRLGKRFRKLDLDNSGALSIDEFMSLPELQQNPLVQRVIDIFDADGNGEVDFKEFIQGVSQFSVRGDKLSKLRFAFRIYDMDNDGYISNGELFQVLKMMVGNNLKDTQLQQIVDKTICFADKDEDGKISFDEFCSVVGNTDIHKKMVVDV
On to B1, for which the MAPPIT interaction score with Cpr47Eg is 0.368; in the assay with RpS13 (MAPPIT configuration: N-C) it was 0.361; in the assay with RpS13 (MAPPIT configuration: N-N), -0.0673; in the assay with Sas-6 (MAPPIT configuration: N-C), 0.335; with Sas-6 (MAPPIT configuration: N-N) it was -0.212; with cnn (MAPPIT configuration: N-C) it was -0.173. For the same molecule, the MAPPIT interaction score with cnn (MAPPIT configuration: N-N) was 0.273.

B2: Eno (protein)
chain: MSWTASVFLRTSTTSMKFLRLRWPLPRIPQNKSANVAPRFRSKSAVSQLSSGFKFVQIRKSTCDSNEMTIKAIKARQIYDSRGNPTVEVDLTTELGLFRAAVPSGASTGVHEALELRDNDKANYHGKSVLKAVGHVNDTLGPELIKANLDVVDQASIDNFMIKLDGTENKSKFGANAILGVSLAVAKAGAAKKGVPLYKHIADLAGNKEIILPVPAFNVINGGSHAGNKLAMQEFMILPTGATSFTEAMKMGSEVYHHLKNVIKAKFGLDATAVGDEGGFAPNIQSNKEALNLISDAIAKAGYTGKIEIGMDVAASEFYKDGQYDLDFKNEKSDKSQWLPADKLANLYQEFIKDFPIVSIEDPFDQDHWEAWSNLTGCTDIQIVGDDLTVTNPKRIATAVEKKACNCLLLKVNQIGTVTESIAAHLLAKKNGWGTMVSHRSGETEDSFIGDLVVGLSTGQIKTGAPCRSERLAKYNQILRIEEEIGAGVKFAGKSFRKPQ
As for B2, the MAPPIT interaction score with Cyp1 (MAPPIT configuration: N-C) was 0.69; with Cyp1 (MAPPIT configuration: N-N), -0.102.

B3: Mob4 (protein)
chain: MKMADGSTILRRNRPGTKSKDFCRWPDEPLEEMDSTLAVQQYIQQLIKRDPSNVELILTMPEAQDEGVWKYEHLRQFCMELNGLAVRLQKECSPSTCTQMTATDQWIFLCAAHKTPKECPAIDYTRHTLDGAACLLNSNKYFPSRVSIKESSVTKLGSVCRRVYRIFSHAYFHHRRIFDEFEAETYLCHRFTHFVTKYNLMSKENLIVPINVGENAAPGESEA
Regarding B3, the MAPPIT interaction score is 0.606 with DIP1, 0.744 with kermit and 0.755 in the assay with shv.

B4: Mtap (protein)
chain: MITIKCKDTNLDPLPVKIGIIGGSGLDDPDILEQRQERVVETPYGEPSDALIEGEINGVQCVLLARHGRKHDIMPSNVNYRANIWALRDVGCTHLIVSTACGSLREEIKPGNLVVPHDFIDRTTKRLQTFYDGKAQSPRGVCHLPMFPAFSERTRNILLQAAKELEIPAHDKATIVTIEGPRFSSRSESHMFRQWGGDLINMTTCPEVVLAKEAGLLYGSVAIATDYDCWRMGCEGVNVQDVLRTFAENVIKVKKILVNAVGRIAKEDWSEDILNAKQCVCNNTMSGAM
For the molecule B4, the MAPPIT interaction score was 0.638 with Dlc90F and 5.81 (active) with Mtap.

The values are drawn from the supplement of paper PMC10105736.
